Experimental data reported in PubChem BioAssay (NCI).
Several values for one entry are separate records, joined by “and”; a condition that tells them apart may be missing. Identical values can stand only once. This is part of a sample that, as a whole, favours compounds with a hit. Of some 79,000 tested, about 15% had one in any assay. Where a structure was tested more than once in an assay, its records may differ in their call. Activity calls are given as the source filed them. Cut-off read from the data, not from the text of the source: active = growth inhibition above about 70%; inactive = the rest.

Columns and labels:
[1] = NCI Yeast Anticancer Drug Screen. Data for the rad50 strain (AID 155);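 note: 0% = growth of vehicle-only cultures of the same strain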; conditions: S. cerevisiae rad50 strain growth inhibition, stronger effect = higher value
How it was run: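 Yeast carrying a defined DNA repair defect were exposed to test compounds, and growth was compared with vehicle-treated controls to give percent inhibition.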

[2] = NCI Yeast Anticancer Drug Screen. Data for the mec2-1 strain (AID 157); conditions: S. cerevisiae mec2-1 strain, stronger effect = higher value
How it was run: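 Growth inhibition is read against vehicle-treated controls after compound exposure of the mec2-1 yeast strain, which is defective in DNA damage repair or cell cycle control.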

[3] = NCI Yeast Anticancer Drug Screen. Data for the sgs1 mgt1 strain (AID 161);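 note: 0% = growth of cultures given vehicle only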; conditions: S. cerevisiae sgs1 mgt1 strain, stronger effect = higher value
How it was run: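 Compounds are added to genetically altered yeast, and growth is compared with cultures given vehicle alone to give percent inhibition.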

[4] = NCI Yeast Anticancer Drug Screen. Data for the cln2 rad14 strain (AID 165);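 note: 0% = growth equal to vehicle treated cultures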; conditions: S. cerevisiae cln2 rad14 strain, stronger effect = higher value
How it was run: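 Growth inhibition, relative to vehicle-treated controls, is the read-out. The test organism is a yeast strain with defined genetic alterations, cln2 rad14.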

[5] = NCI Yeast Anticancer Drug Screen. Data for the bub3 strain (AID 167); conditions: S. cerevisiae bub3 mutant strain, stronger effect = higher value
How it was run: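 Compounds were applied to a genetically altered yeast strain carrying a cell-cycle control defect. Growth inhibition was scored against vehicle-treated controls.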

[6] = NCI Yeast Anticancer Drug Screen. Data for the mlh1 rad18 strain (AID 175); conditions: S. cerevisiae mlh1 rad18 strain growth inhibition, stronger effect = higher value
How it was run: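 Cells of a genetically altered yeast strain, deficient in DNA damage repair, were treated with compound. Their growth was then compared with that of vehicle-treated cultures to give inhibition.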

[7] = at 5.0 µM (retest, dose inferred, filed as 0.5)
[8] = at 50.0 µM (retest, dose inferred, filed as 5.0)

Compound | growth inhibition [1, 7] | growth inhibition [1, 8] | growth inhibition ([1]; at 50.0 µM) | growth inhibition [2, 7] | growth inhibition [2, 8] | growth inhibition ([2]; at 50.0 µM) | growth inhibition [3, 7] | growth inhibition [3, 8] | growth inhibition ([3]; at 50.0 µM) | growth inhibition [4, 7] | growth inhibition [4, 8] | growth inhibition ([4]; at 50.0 µM) | growth inhibition [5, 7] | growth inhibition [5, 8] | growth inhibition ([5]; at 50.0 µM) | growth inhibition [6, 7] | growth inhibition [6, 8] | growth inhibition ([6]; at 50.0 µM)
Oc1ccc(/C=N/NC(=S)NN2CCOCC2)nc1 | 38% (inactive) | 96% (active) | 87% (active) | 36% (inactive) | 95% (active) | 90.1% (active) | 42% (inactive) | 95% (active) | 89% (active) | 20% (inactive) | 91% (active) | 80.8% (active) | 46% (inactive) | 93% (active) | 88.5% (active) | 42% (inactive) | 95% (active) | 87.8% (active)
NCC(=O)OCN1C(=O)C2C3C=CC(C2C1=O)C1C2C(=O)N(COC(=O)CN)C(=O)C2C31 (stereo not given) | 28% (inactive) | 63% (inactive) | -5.35% (inactive) and 24% (inactive) | 20% (inactive) | 39% (inactive) | 8.65% (inactive) and -62% (inactive) | 25% (inactive) | 45% (inactive) | 4.85% (inactive) and -30.4% (inactive) | 21% (inactive) | 55% (inactive) | 23.5% (inactive) and -6.55% (inactive) | 24% (inactive) | 68% (inactive) | -15.2% (inactive) and -46.8% (inactive) | 26% (inactive) | 71% (active) | -18.6% (inactive) and -43.7% (inactive)
O=[N+]([O-])c1c(Cl)nc2ccccn12 | 2% (inactive) | 26% (inactive) | 14.4% (inactive) | 3% (inactive) | 28% (inactive) | 26.1% (inactive) | 2% (inactive) | 27% (inactive) | 31.1% (inactive) | 2% (inactive) | 15% (inactive) | -0.55% (inactive) | 0% (inactive) | 14% (inactive) | -2.05% (inactive) | 2% (inactive) | 26% (inactive) | 70.5% (active)
Cn1c2ccccc2c(=O)c2ccccc21 | 4% (inactive) | 38% (inactive) | -16.6% (inactive) and 82% (active) | 23% (inactive) | 9% (inactive) | -18.9% (inactive) and 13.4% (inactive) | -5% (inactive) | 9% (inactive) | -17.4% (inactive) and 18.6% (inactive) | -4% (inactive) | -2% (inactive) | -11.3% (inactive) and -35.4% (inactive) | -9% (inactive) | 1% (inactive) | 14.2% (inactive) and 3.6% (inactive) | -1% (inactive) | 20% (inactive) | -28.4% (inactive) and 31.8% (inactive)
Cc1c(Cl)cccc1NC(=O)CC1Sc2ccccc2NC1=O (stereo not given) | 23% (inactive) | 83% (active) | -1.35% (inactive) and 51.1% (inactive) | -7% (inactive) | 52% (inactive) | -6.7% (inactive) and 44.2% (inactive) | 2% (inactive) | 38% (inactive) | -22.2% (inactive) and 55% (inactive) | 8% (inactive) | 49% (inactive) | -1.1% (inactive) and 27.8% (inactive) | 4% (inactive) | 83% (active) | 1.6% (inactive) and 49.8% (inactive) | -1% (inactive) | 77% (active) | 6.5% (inactive) and 83% (active)
C=C1C(=O)N2c3ccccc3C(C)(C)C2(S)C(=O)N1C (stereo not given) | 9% (inactive) | 87% (active) | 88.8% (active) | 3% (inactive) | 86% (active) | 95.6% (active) | 3% (inactive) | 67% (inactive) | 96.5% (active) | -9% (inactive) | 40% (inactive) | 63.9% (inactive) | -5% (inactive) | 78% (active) | 93.6% (active) | 5% (inactive) | 83% (active) | 96.7% (active)
CC(C)CC(Nc1c(O)ccc2ccccc12)C(=O)O (stereo not given) | 24% (inactive) | 98% (active) | 98.8% (active) | 0% (inactive) | 99% (active) | 99.4% (active) | 17% (inactive) | 99% (active) | 99.3% (active) | 11% (inactive) | 99% (active) | 72.7% (active) | 15% (inactive) | 99% (active) | 95.2% (active) | 45% (inactive) | 99% (active) | 99.3% (active)
Nc1cc2c(cc1Cl)[nH]c(=O)c1cc(Cl)ccc12 | 46% (inactive) | 65% (inactive) | 86.2% (active) | 27% (inactive) | 14% (inactive) | 3.6% (inactive) | 26% (inactive) | 17% (inactive) | 18.3% (inactive) | 10% (inactive) | 6% (inactive) | -0.9% (inactive) | 39% (inactive) | 10% (inactive) | -11.3% (inactive) | 38% (inactive) | 40% (inactive) | 22.6% (inactive)
CCCCCCCCCCCCCCCC(=O)NCC[N+](C)(C)C | 33% (inactive) | 99% (active) | 99.5% (active) | 52% (inactive) | 100% (active) | 99.7% (active) | 50% (inactive) | 99% (active) | 99.8% (active) | 10% (inactive) | 99% (active) | 99.2% (active) | 58% (inactive) | 100% (active) | 99.5% (active) | 36% (inactive) | 99% (active) | 99.6% (active)
C[Si]1(C)CN(CCN)C[Si](C)(C)O1 | 3% (inactive) | 2% (inactive) | -3.85% (inactive) and 55.5% (inactive) | 1% (inactive) | 9% (inactive) | 4.25% (inactive) and 49.5% (inactive) | 2% (inactive) | 0% (inactive) | -15.4% (inactive) and 76.5% (active) | 2% (inactive) | -3% (inactive) | -20.3% (inactive) and 45% (inactive) | -2% (inactive) | -4% (inactive) | -3.65% (inactive) and 68.4% (inactive) | 0% (inactive) | -2% (inactive) | -1.3% (inactive) and 62.6% (inactive)
CCO/C(=C\C=O)C1CCC2C3CC=C4CC(OC(C)=O)CCC4(C)C3CCC12C (stereo not given) | 7% (inactive) | 45% (inactive) | 63.4% (inactive) | -1% (inactive) | 75% (active) | 51.5% (inactive) | 8% (inactive) | 86% (active) | 55.9% (inactive) | 2% (inactive) | 53% (inactive) | 55.1% (inactive) | -3% (inactive) | 74% (active) | 23.4% (inactive) | 14% (inactive) | 94% (active) | 53.5% (inactive)
N#Cc1c(/N=C/c2ccccc2Cl)sc2c1CCC2 | 18% (inactive) | -14% (inactive) | 20.1% (inactive) | -14% (inactive) | -4% (inactive) | -0.55% (inactive) | -1% (inactive) | 10% (inactive) | 12.1% (inactive) | 26% (inactive) | 11% (inactive) | 4.2% (inactive) | 0% (inactive) | -10% (inactive) | 23.9% (inactive) | -1% (inactive) | -20% (inactive) | 13.2% (inactive)
COC1/C=C\C=C(/C)C(=O)Nc2cc3nc4ccc(Br)cc4oc-3c(c2=O)CC(C)CC(OC)C(O)C(C)/C=C(\C)C1OC(N)=O (stereo not given) | 44% (inactive) | 97% (active) | 89.2% (active) | 57% (inactive) | 98% (active) | 90.9% (active) | 96% (active) | 98% (active) | 91.5% (active) | 85% (active) | 92% (active) | 89% (active) | 94% (active) | 97% (active) | 90.7% (active) | 57% (inactive) | 98% (active) | 88.1% (active)
COc1ccc(C2SC(N)=Nc3c2c(C)nn3C(=O)c2ccc(Cl)cc2)cc1OC (stereo not given) | 6% (inactive) | 11% (inactive) | -19.2% (inactive) | -10% (inactive) | -1% (inactive) | 14.5% (inactive) | -7% (inactive) | 0% (inactive) | 3.85% (inactive) | -21% (inactive) | 1% (inactive) | 64.5% (inactive) | -18% (inactive) | 15% (inactive) | 16.1% (inactive) | -8% (inactive) | -15% (inactive) | -26.6% (inactive)
CN(C)c1ccc(/C=C/c2ccnc3ccccc23)c(Cl)c1 | -7% (inactive) | 10% (inactive) | -1.1% (inactive) and 16.1% (inactive) | -7% (inactive) | -4% (inactive) | 11.4% (inactive) and 3.15% (inactive) | -1% (inactive) | 35% (inactive) | -0.1% (inactive) and -2% (inactive) | -22% (inactive) | -29% (inactive) | -32.5% (inactive) and 35.4% (inactive) | -1% (inactive) | 43% (inactive) | -1% (inactive) and 23.1% (inactive) | -13% (inactive) | 28% (inactive) | -5.45% (inactive) and -11.5% (inactive)
